The panel holds about 79,000 compounds, 15% with a hit somewhere; the sample as a whole holds those more often. Calls of active or inactive are those of the source. Cut-off read from the data, not from the text of the source: active = growth inhibition above about 70%; inactive = the rest.
Key:
[1] = NCI Yeast Anticancer Drug Screen. Data for the rad50 strain (AID 155);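 note: 0% = growth of vehicle-only cultures of the same strain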; details: S. cerevisiae rad50 strain growth inhibition; at 50.0 µM; active compounds read high
How it was run: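 Relative growth inhibition (compound vs vehicle) was measured in yeast with a defined repair-gene alteration.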

[2] = NCI Yeast Anticancer Drug Screen. Data for the mec2-1 strain (AID 157); details: S. cerevisiae mec2-1 strain, at 50.0 µM, active compounds read high
How it was run: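 Test agents were screened against the mec2-1 yeast strain, with defined DNA repair or cell cycle alteration. Growth was scored as inhibition against vehicle-only controls.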

[3] = NCI Yeast Anticancer Drug Screen. Data for the sgs1 mgt1 strain (AID 161);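 note: 0% = growth of cultures given vehicle only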; details: S. cerevisiae sgs1 mgt1 strain, at 50.0 µM, active compounds read high
How it was run: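 Genetically altered yeast, compound exposure, growth inhibition relative to vehicle.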

[4] = NCI Yeast Anticancer Drug Screen. Data for the cln2 rad14 strain (AID 165);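 note: 0% = growth equal to vehicle treated cultures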; details: S. cerevisiae cln2 rad14 strain, at 50.0 µM, active compounds read high
How it was run: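 Growth of compound-exposed yeast (cln2 rad14 genotype) measured and expressed as inhibition relative to vehicle.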

[5] = NCI Yeast Anticancer Drug Screen. Data for the bub3 strain (AID 167); details: S. cerevisiae bub3 mutant strain, at 50.0 µM, active compounds read high
How it was run: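 Screening used yeast with an engineered genetic alteration affecting cell cycle control. Compound-exposed cultures were compared with vehicle cultures, and reduced growth was taken as inhibition.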

[6] = NCI Yeast Anticancer Drug Screen. Data for the mlh1 rad18 strain (AID 175); details: S. cerevisiae mlh1 rad18 strain growth inhibition; at 50.0 µM; active compounds read high
How it was run: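 In this whole-cell yeast screen, a strain with altered DNA damage repair is challenged with compound, and its growth is measured against matched vehicle-treated controls.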

Measured: growth inhibition

COC(=O)c1c(C(=O)OC)c1=[N+]=[N-]
inactive: [1] 5.2% | [2] -5.35% | [3] -0.95% | [4] -10.8% | [5] -0.15% | [6] 6%

CCN(CC)CCn1c(=O)n(C)c2ccccc21
inactive: [1] 2.75% | [2] -18.7% | [3] -13.3% | [4] -35% | [5] -1.65% | [6] 20.9%

CCC1(CCOc2ccccc2)C(=O)NC(=O)NC1=O
inactive: [1] -10.9% | [2] -1.45% | [3] 1.3% | [4] -6.55% | [5] 1.6% | [6] -1.85%

CC(C)CC(C)OC(=O)Cc1ccccc1 (stereo unspecified)
inactive: [1] 39% | [2] 14.5% | [3] 31.1% | [4] -6.9% | [5] 7.8% | [6] 31.2%

CCOP(=O)(OCC)/C(C#N)=C/c1ccc(OC)cc1
inactive: [1] 2.9% | [2] -1.8% | [3] -11.4% | [4] 11.7% | [5] 11.1% | [6] -1.05%

COC(=O)c1cc([N+](=O)[O-])cc([N+](=O)[O-])c1
inactive: [1] 9% | [2] 32.2% | [3] 16.5% | [4] -8.4% | [5] 18.4% | [6] 34.1%

O=[N+]([O-])c1ccc2c(c1)[O][Sn]([I])([I])[O]2
inactive: [1] -6% | [2] -3.95% | [3] 8.8% | [4] 6.7% | [5] 1.95% | [6] -3.9%

Cc1ccc(NC(=O)/C=C/c2ccc([N+](=O)[O-])cc2)cc1S(=O)(=O)F
inactive: [1] -2.05% | [2] 27.9% | [3] 30% | [4] -5.6% | [5] 45% | [6] 15.2%

C#CC(C)N1CCC2(CC1)C(=O)NCN2c1ccccc1 (stereo unspecified)
inactive: [1] -19.3% | [2] -6.1% | [3] -15.7% | [4] -2.85% | [5] -4.05% | [6] 0.65%

CC(C)c1ccc(CCN)cc1
inactive: [1] 6.25% | [2] 3.5% | [3] -19.8% | [4] -0.2% | [5] 5.65% | [6] -6.1%

CCCCNC(=O)C(Cl)Cl
inactive: [1] 20.2% | [2] 5.4% | [3] 8.65% | [4] 2.4% | [5] -14.8% | [6] 13.9%

C=CC(=O)OC(C)C
inactive: [1] 21.6% | [2] 11.2% | [3] 2.35% | [4] -1.7% | [5] 33.8% | [6] 15.8%

Cn1nnnc1NC#N
inactive: [1] -9.15% | [2] 4.85% | [3] 1% | [4] 6.7% | [5] 23.4% | [6] -4.25%

CC(C)=CC1C(C(=O)OCc2cc3c(cc2Cl)OCO3)C1(C)C (stereo unspecified)
inactive: [1] 8.65% | [2] 12.1% | [3] -15.2% | [4] -48.9% | [5] 14.9% | [6] -3.9%

CCNC1=C(N2CC2)C(=O)C(NCC)=C(N2CC2)C1=O
inactive: [1] 30.5% | [2] 15.7% | [3] 29.4% | [4] 8.1% | [5] 13.3% | [6] 18.7%

O=C(O)c1ccccc1/C=N\NC(=S)NC1CN2CCC1CC2 (stereo unspecified)
inactive: [1] 9.45% | [2] 6.25% | [3] 6.85% | [4] -0.5% | [5] 34.6% | [6] -18.6%

O=C1NC(=S)NC(=O)C1=Cc1ccco1
inactive: [1] -4.55% | [2] -19.9% | [3] -17% | [4] 27.6% | [5] -11.2% | [6] -19.6%

O=P1(N2CCCCC2)OCC2(CO1)COP(=O)(N1CCCCC1)OC2 (stereo unspecified)
inactive: [1] -7.15% | [2] -0.6% | [3] 0.1% | [4] -7.55% | [5] -1.65% | [6] 3.2%

CCCCCCCCP(=O)(O)OP(=O)(O)OCC1OC(n2ccc(N)nc2=O)C(O)C1O (stereo unspecified)
inactive: [1] -11.2% | [2] -20.1% | [3] -9.55% | [4] 7.15% | [5] -12.2% | [6] -9%

CCOC(=O)c1c(SC)nc(-c2ccc(Cl)cc2)sc1=N
inactive: [1] 18.4% | [2] 19.6% | [3] 24.8% | [4] 25.9% | [5] 28.1% | [6] -19.7%

COc1ccc2c(c1)CC1N(C)CCC13CCCCC23 (stereo unspecified)
inactive: [1] 41.8% | [2] 19.5% | [3] -1.2% | [4] 2.1% | [5] -11.4% | [6] -70.4%

COC(=O)C(CCC(=O)O)NC(=O)OCc1ccccc1 (stereo unspecified)
inactive: [1] 40.5% | [2] -1.35% | [3] 17.6% | [4] -7.7% | [5] 4.55% | [6] 19.5%

CCC(=O)OC1(c2ccccc2)CCN(C/C=C/c2cccc3ccccc23)CC1
inactive: [4] 62.8%
active: [1] 86.3% | [2] 76.2% | [3] 89% | [5] 83% | [6] 87.2%

CN=c1ssc(/N=C(\SC)N(C)C)[n+]1C
inactive: [1] -17.7% | [2] -10.1% | [3] -13.8% | [4] -65.7% | [5] -19.4% | [6] 3.05%

Oc1ccc(Cl)cc1Br
inactive: [1] -2.4% | [2] -14.6% | [3] -1.1% | [4] 12% | [5] -23.4% | [6] -0.15%

c1ccc([Se+](c2ccccc2)c2ccccc2)cc1
inactive: [1] 16.8% | [2] -46.5% | [3] 1.75% | [4] -10.1% | [5] -1.55% | [6] 17.9%

CCCOC(=O)C(C)(C)C(OP(OCCC)OCCC)=C(C)C
inactive: [1] -7.35% | [2] 4.35% | [3] -2.5% | [4] -0.9% | [5] 1.4% | [6] 3.3%

NCCCC(N)P(=O)(O)O (stereo unspecified)
inactive: [1] 12.3% | [2] -1.6% | [3] 2.6% | [4] -106% | [5] 1% | [6] 5.55%

Oc1ccccc1/C=N/Sc1ccccc1.Oc1ccccc1/C=N/Sc1ccccc1.[Ni+2]
inactive: [1] 3.2% | [2] -0.85% | [3] 30.6% | [4] -6.6% | [5] 12.7% | [6] 36%

CN(C)NP(=O)(NN(C)C)c1ccccc1
inactive: [1] -49.9% | [2] -18.1% | [3] -22.4% | [4] -67.8% | [5] -1.6% | [6] -14.4%

CSCCC(N)C(=O)O.[Pb] (stereo unspecified)
inactive: [1] -17.9% | [2] -10.3% | [3] 13.1% | [4] -40.4% | [5] -12.4% | [6] -20.2%

N.N.N.N.N.O=C([O-])C(=O)[O-].[Co+3].[O-][Cl+3]([O-])([O-])O.[O-][Cl+3]([O-])([O-])[O-]
inactive: [1] -12.3% | [2] 11.8% | [3] -22.9% | [4] 6.2% | [5] 0.8% | [6] -12.7%

ClCCN(CCCl)c1ccc(/C=N/N=C2c3ccccc3-c3ccccc32)cc1
inactive: [1] -21.6% | [2] -7.05% | [3] -6.2% | [4] -2.95% | [5] -18.9% | [6] -4.5%

CCC(Br)(CC)C(=O)NC(N)=O
inactive: [1] 13.1% | [2] -23.8% | [3] -13.9% | [4] -16.4% | [5] -10.8% | [6] -6.05%

CCOP(=O)(OCC)Oc1c(Cl)c(Cl)c(Cl)c(Cl)c1Cl
inactive: [2] 47.4% | [4] 28.4% | [5] 23.9%
active: [1] 70.3% | [3] 86% | [6] 78.5%

N=C(N)N.[O]=[Cr](=[O])([OH])[OH]
inactive: [1] 29.4% | [2] -39.9% | [3] 37.5% | [4] 10.6% | [5] 26.8% | [6] 30.6%

O=C([O-])C(=O)[O-].[Co+3].[NH2-].[NH2-].[NH2-].[NH2-].[O-][Cl+3]([O-])([O-])O
inactive: [1] 18.5% | [2] 21.9% | [3] 13.2% | [4] 15.7% | [5] 18.1% | [6] 36.8%

CCOP(=O)(O)CP(=O)(O)OCC.CCOP(=O)(O)CP(=O)(O)OCC.[Cr]
inactive: [1] -61.8% | [2] -11.4% | [3] -32.2% | [4] -40.5% | [5] 2.7% | [6] -27.2%

CCOC(=O)C1C2(C(C)=O)C=Nc3c(C#N)cnn3C12C(=O)OCC (stereo unspecified)
inactive: [1] 0.9% | [2] -3.35% | [3] 4.85% | [4] 28.4% | [5] 4.2% | [6] -7.95%

COC(=O)C1=C(C)NC(C)=C2C(=O)Oc3ccccc3C12 (stereo unspecified)
inactive: [1] 4.75% | [2] -9.65% | [3] -7.5% | [4] 6.6% | [5] -6.8% | [6] 1.4%

CCCCCCCCCCCCCCCCS(=O)(=O)c1ccc(S(=O)(=O)F)cc1NC(=O)C(F)(F)F
inactive: [1] -22.4% | [2] -9.9% | [3] -3.6% | [4] 24.1% | [5] 12.6% | [6] 8.2%

From PubChem BioAssay (NCI)
